# Results as given in PubChem BioAssay (NCATS).
# Results filed as inconclusive are left out. A call without a number means that no potency is given here. Calls of active or inactive are those of the source. Unless noted, calls follow the shape of the dose curve; as a rule, active = well fitted curve in the direction sought with a large enough effect; inconclusive = small, poorly fitted or top-dose-only effect, or another doubt; inactive = no such curve, though single readings can be large; an effect the other way counts as inactive or inconclusive.
# Experiments:
# [1] = target: Luciferin 4-monooxygenase (Photinus pyralis) (UniProt P08659); assay: Biochemical firefly luciferase enzyme assay for NPC (AID 624030);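 also: purified P. pyralis luciferase at 10 nM with luciferin and ATP substrate; series mostly up to about 59 µM; nearly all actives have a fitted effect of over 70% in size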
# Outline: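 Counter-screen for direct inhibition of the luciferase enzyme by approved-drug library compounds, run at 10 nM enzyme in 50 mM Tris acetate (final). Luminescence was read within 5 min of enzyme-buffer addition and normalized to PTC124 versus DMSO (0%).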
# [2] = S16 Schwann cell viability assay (CellTiter-Glo assay) (AID 624031); also: nearly all actives have a fitted effect of over 70% in size; also: potency is read from the fitted curve at half-maximal effect
# Outline: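 Concentration-effect curves come from CellTiter-Glo luminescence of S16 rat Schwann cells after 24 h compound exposure. Each reading was normalized to DMSO wells (0%) and wells without cells, and curves were ranked by r2 and response magnitude.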
# [3] = S16 Schwann cell PMP22 intronic element firefly luciferase assay (AID 624032); also: nearly all actives have a fitted effect of over 30% in size; also: potency is read from the fitted curve at half-maximal effect
# Outline: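 Rat S16 Schwann cells stably carrying a PMP22 intronic element-driven Fluc reporter were seeded overnight, then exposed to compounds for 24 h at 37 °C. Luminescence was normalized to PTC124 (positive control) and DMSO (0% activity).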
# [4] = qHTS assay for small molecule agonists of the antioxidant response element (ARE) signaling pathway (AID 651741; active = well fitted activation curve with a large enough effect in the signal ratio; the % refers to the signal ratio)
# Outline: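 Beta-lactamase reporter expression driven by the antioxidant response element in HepG2 cells was detected by fluorescence with LiveBLAzer B/G FRET substrate (2 h, room temperature) following 16 h compound treatment at 37 C.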
# [5] = qHTS assay for small molecule activators of the p53 signaling pathway (AID 651743; active = well fitted activation curve with a large enough effect in the signal ratio, not every such curve was filed as active; the % refers to the signal ratio; also: series mostly up to about 92 µM); settings: HCT-116 p53RE-bla, beta-lactamase FRET ratio, 16 h; activation: active compounds read high
# Outline: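 Here HCT-116 cells with an integrated p53-responsive beta-lactamase gene were incubated with compounds (16 hours, 37 C) after a 5-hour plating period; beta-lactamase activity was detected as fluorescence intensity via B/G FRET substrate.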
# [6] = qHTS assay for small molecule activators of the nuclear factor-kappa B (NF-kB) signaling pathway (AID 651749; active = well fitted activation curve with a large enough effect in the signal ratio; the % refers to the signal ratio; also: series mostly up to about 77 µM); settings: NF-kB-bla ME-180 cells, beta-lactamase FRET ratio, 16 h; active compounds read high
# Outline: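 Beta-lactamase reporter expression, controlled by NF-kB response elements in ME-180 cells, was quantified fluorometrically via FRET disruption; cells at 2,000/well had been incubated with 23 nL test compound for 16 hr.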
# [7] = qHTS assay for environmental chemicals that activate the Aryl hydrocarbon Receptor (AhR) signaling pathway (AID 651777); settings: 1A2-DRE human hepatoma cells, luciferase, 24 h; activation: active compounds read high; also: nearly all actives have a fitted effect of over 15% in size
# Outline: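 Stable CYP1A2 promoter/DRE-luciferase human hepatoma line treated 24 hr; One-Glo luminescence, 30 min RT.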
# [8] = target: Peroxisome proliferator-activated receptor alpha (Homo sapiens) (UniProt Q07869); assay: qHTS assay for small molecule agonists of the peroxisome proliferator-activated receptor alpha (PPARalpha) signaling pathway (AID 651778); settings: PathHunter PPARalpha complementation, chemiluminescence, 6 h; active compounds read high
# Outline: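 Cells plated at 2,000/well and held overnight at 37 C, 5% CO2, then compound added by pin tool for 6 hr; after PathHunter detection reagent and 60 min at room temperature, chemiluminescence from enzyme complementation was read.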
# [9] = target: Voltage-gated inwardly rectifying potassium channel KCNH2 (Homo sapiens) (UniProt Q12809); assay: qHTS Assay for Small Molecule Inhibitors of the Human hERG Channel Activity (AID 588834);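 also: lower thallium flux fluorescence means stronger hERG block; nearly all actives have a fitted effect of over 50% in size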; also: potency is read from the fitted curve at half-maximal effect
# Outline: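 Step 1: BacMam hERG transduction of U2OS, 4 hrs RT. Step 2: overnight 37 °C, plate 2000 cells/well, 4 hr. Step 3: FluxOR load, compound 10 min, stimulate, read fluorescence.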
# [10] = S16 Schwann cell PMP22 intronic element beta-lactamase assay (AID 624044; calls by dose curve; also: nearly all actives have a fitted effect of over 15% in size; also: potency is read from the fitted curve at half-maximal effect)
# Outline: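 Beta-lactamase reporter under a PMP22 intronic regulatory element in stable S16 rat Schwann cells; 24 h compound exposure. 460 nm blue signal normalized between DMSO (0%) and potassium clavulanate, with 535 nm FRET tracking viability; curves classed by r2 and response.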
# [11] = qHTS assay for small molecule disruptors of the mitochondrial membrane potential - 1 hr assay (AID 651754; calls by dose curve; also: nearly all actives have a fitted effect of over 35% in size)
# Outline: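 In this qHTS format, a 1 hr compound treatment of HepG2 cells precedes Mito-MPS staining, and membrane potential is judged from aggregate (red) against monomer (green) fluorescence intensity.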
# [12] = qHTS assay for small molecule disruptors of the mitochondrial membrane potential - 5 hr assay (AID 651755; calls by dose curve; also: nearly all actives have a fitted effect of over 40% in size)
# Outline: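 Seed HepG2 overnight, add compound, incubate 5 hr at 37C and 5% CO2, stain 30 min with Mito-MPS, then measure monomer (490/535 nm) and aggregate (540/590 nm) fluorescence.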
# [13] = target: Tumor necrosis factor (Homo sapiens) (UniProt P01375); assay: qHTS assay to identify small molecules that stimulate Tumor Necrosis Factor-alpha (TNF-alpha) secretion (AID 651757; active = well fitted curve in the direction sought with a large enough effect in the signal ratio; the % refers to the signal ratio)
# Outline: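 Using 3000 THP-1 cells per well, compounds and controls were applied for 17 hrs at 37 C. Detection followed with two labeled anti-TNF-alpha antibodies (cryptate donor, XL665 acceptor) for 3 hr at room temperature, measured by TR-FRET.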
# Voltage-gated inwardly rectifying potassium channel KCNH2 (Homo sapiens), sequence (Q12809 whole entry, looked up): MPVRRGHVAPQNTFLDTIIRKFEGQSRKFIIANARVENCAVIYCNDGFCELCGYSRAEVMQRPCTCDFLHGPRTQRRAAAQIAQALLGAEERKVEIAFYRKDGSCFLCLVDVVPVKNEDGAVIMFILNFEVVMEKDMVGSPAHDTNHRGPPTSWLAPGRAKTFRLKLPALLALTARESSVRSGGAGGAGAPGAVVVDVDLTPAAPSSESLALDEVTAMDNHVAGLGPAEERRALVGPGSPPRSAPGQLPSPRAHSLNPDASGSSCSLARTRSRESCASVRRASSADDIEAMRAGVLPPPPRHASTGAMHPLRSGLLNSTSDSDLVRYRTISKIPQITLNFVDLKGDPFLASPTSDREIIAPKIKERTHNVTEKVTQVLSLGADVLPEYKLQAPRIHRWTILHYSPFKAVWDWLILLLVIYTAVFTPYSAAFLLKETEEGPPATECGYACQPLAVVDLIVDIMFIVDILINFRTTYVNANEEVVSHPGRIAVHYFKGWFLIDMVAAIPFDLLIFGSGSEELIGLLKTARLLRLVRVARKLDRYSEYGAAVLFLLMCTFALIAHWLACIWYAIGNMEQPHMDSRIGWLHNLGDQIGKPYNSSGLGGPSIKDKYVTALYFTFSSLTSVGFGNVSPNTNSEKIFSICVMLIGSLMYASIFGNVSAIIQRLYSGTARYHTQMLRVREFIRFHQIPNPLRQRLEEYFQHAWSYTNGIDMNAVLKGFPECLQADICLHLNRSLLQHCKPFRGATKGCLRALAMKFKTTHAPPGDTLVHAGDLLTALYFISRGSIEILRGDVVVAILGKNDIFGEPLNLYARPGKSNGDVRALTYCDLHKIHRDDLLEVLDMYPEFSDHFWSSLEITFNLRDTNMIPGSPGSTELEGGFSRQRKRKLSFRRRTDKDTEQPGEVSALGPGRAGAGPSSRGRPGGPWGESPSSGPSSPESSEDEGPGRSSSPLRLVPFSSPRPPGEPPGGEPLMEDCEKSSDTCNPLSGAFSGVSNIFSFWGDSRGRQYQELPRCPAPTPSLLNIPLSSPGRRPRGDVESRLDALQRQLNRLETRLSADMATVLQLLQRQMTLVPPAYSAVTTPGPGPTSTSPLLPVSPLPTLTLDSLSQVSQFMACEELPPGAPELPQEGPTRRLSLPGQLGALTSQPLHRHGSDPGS
# Luciferin 4-monooxygenase (Photinus pyralis), sequence (P08659 whole entry, looked up): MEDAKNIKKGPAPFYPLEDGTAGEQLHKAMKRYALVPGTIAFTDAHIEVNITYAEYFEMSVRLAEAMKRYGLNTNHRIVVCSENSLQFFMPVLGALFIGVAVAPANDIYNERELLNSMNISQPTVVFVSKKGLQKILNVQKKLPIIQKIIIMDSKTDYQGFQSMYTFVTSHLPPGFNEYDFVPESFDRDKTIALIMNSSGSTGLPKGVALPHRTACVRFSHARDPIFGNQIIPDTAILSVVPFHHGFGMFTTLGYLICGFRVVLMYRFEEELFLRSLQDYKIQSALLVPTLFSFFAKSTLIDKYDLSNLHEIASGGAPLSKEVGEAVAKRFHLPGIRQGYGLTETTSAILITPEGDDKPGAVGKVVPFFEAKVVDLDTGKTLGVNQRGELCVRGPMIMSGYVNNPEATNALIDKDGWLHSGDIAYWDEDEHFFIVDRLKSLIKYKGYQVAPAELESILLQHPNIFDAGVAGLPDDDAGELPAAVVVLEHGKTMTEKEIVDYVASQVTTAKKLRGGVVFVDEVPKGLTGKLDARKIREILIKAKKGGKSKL
# Tumor necrosis factor (Homo sapiens), sequence (P01375 whole entry, looked up): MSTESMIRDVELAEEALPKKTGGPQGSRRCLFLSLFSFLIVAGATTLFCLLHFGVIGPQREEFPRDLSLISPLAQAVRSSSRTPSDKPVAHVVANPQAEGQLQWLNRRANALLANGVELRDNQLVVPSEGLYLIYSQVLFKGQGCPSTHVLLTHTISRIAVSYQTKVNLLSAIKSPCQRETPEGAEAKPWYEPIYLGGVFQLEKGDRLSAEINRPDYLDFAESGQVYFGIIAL
# Peroxisome proliferator-activated receptor alpha (Homo sapiens), sequence (Q07869 whole entry, looked up): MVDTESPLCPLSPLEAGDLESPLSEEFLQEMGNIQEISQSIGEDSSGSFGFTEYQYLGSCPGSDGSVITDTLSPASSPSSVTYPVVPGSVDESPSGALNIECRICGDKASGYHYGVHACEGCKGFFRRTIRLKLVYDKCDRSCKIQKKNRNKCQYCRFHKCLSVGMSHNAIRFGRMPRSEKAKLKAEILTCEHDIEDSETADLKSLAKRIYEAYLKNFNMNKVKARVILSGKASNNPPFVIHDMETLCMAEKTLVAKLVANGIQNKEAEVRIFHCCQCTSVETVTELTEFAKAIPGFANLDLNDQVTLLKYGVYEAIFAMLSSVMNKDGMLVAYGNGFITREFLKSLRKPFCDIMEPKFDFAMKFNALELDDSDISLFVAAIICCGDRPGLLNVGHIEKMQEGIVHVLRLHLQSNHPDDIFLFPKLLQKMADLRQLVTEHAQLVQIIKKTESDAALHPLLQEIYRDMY
structure (smiles),measurement,setting,value
O[C@@H](c1cc(C(F)(F)F)nc2c(C(F)(F)F)cccc12)[C@H]1CCCCN1,Potency,[1],inactive
same,Potency,[2],28.7 µM (active)
same,Potency,[3],36.1 µM (active)
CCCCOC(=O)CC(CC(=O)OCCCC)(OC(C)=O)C(=O)OCCCC,Potency,[4],inactive
same,activation,[5],-5.7% (inactive)
same,activation,[6],-0.845% (inactive)
same,activation,[7],0.777% (inactive)
same,max response,[8],5.65% (inactive)
CN1CCN(C2=Nc3ccccc3Sc3ccc(Cl)cc32)CC1,Potency,[9],14.1 µM (active)
same,Potency,[3],inactive
NC(=O)n1c(O)c(C(=O)c2cccs2)c2cc(Cl)ccc21,Potency,[9],inactive
same,Potency,[10],inactive
CCN(CC)CCNC(=O)c1cc(Br)c(N)cc1OC,Potency,[1],inactive
same,Potency,[2],inactive
CCN(CC)CCNc1ccc(CO)c2sc3ccccc3c(=O)c12,Potency,[1],inactive
same,Potency,[2],inactive
same,Potency,[3],1.61 µM (active)
same,Potency,[10],11.2 µM (active)
Cc1ccc(O)c([C@H](CCN(C(C)C)C(C)C)c2ccccc2)c1,Potency,[1],inactive
same,Potency,[2],inactive
same,Potency,[3],inactive
same,Potency,[10],inactive
Cc1cc(-c2ccccc2)nnc1NCCN1CCOCC1,Potency,[2],inactive
same,Potency,[3],inactive
same,Potency,[10],inactive
C[N+]1(CC2COC(c3ccccc3)(C3CCCCC3)O2)CCCCC1 (centres undefined),Potency,[1],inactive
same,Potency,[2],inactive
same,Potency,[10],inactive
OCCOCCN1CCN(C2=Nc3ccccc3Sc3ccccc32)CC1,Potency,[1],inactive
same,Potency,[2],inactive
same,Potency,[3],inactive
same,Potency,[10],inactive
CCOC(=O)[C@@](C)(N)Cc1ccc(O)c(O)c1,Potency,[1],inactive
Oc1ccccc1C=NCc1ccccc1,Potency,[1],inactive
same,Potency,[2],inactive
same,Potency,[3],inactive
CN1CCN(C2=Nc3cc(F)ccc3Cc3ccccc32)CC1,Potency,[1],inactive
same,Potency,[2],inactive
same,Potency,[3],inactive
same,Potency,[10],inactive
CN1CCC[C@@H]1CCO[C@](C)(c1ccccc1)c1ccc(Cl)cc1,Potency,[1],inactive
same,Potency,[3],inactive
Clc1cccc(C(c2ccc3nc[nH]c3c2)n2ccnc2)c1 (centres undefined),Potency,[1],inactive
same,Potency,[2],inactive
same,Potency,[3],inactive
same,Potency,[10],inactive
CCCCCN=C(N)N/N=C/c1c[nH]c2ccc(OC)cc12,Potency,[1],inactive
same,Potency,[2],inactive
same,Potency,[3],inactive
same,Potency,[10],inactive
CCCCCCCCCCCCOCCOCCOCCOCCOCCOCCOCCOCCOCCO,Potency,[1],inactive
C=C[C@H]1CN2CC[C@H]1C[C@H]2[C@H](O)c1ccnc2ccc(OC)cc12,Potency,[1],inactive
C[N+]1(C)CCC(=C(c2ccccc2)c2ccccc2)CC1,Potency,[1],inactive
same,Potency,[2],inactive
same,Potency,[3],inactive
CN1CCN(CCC(=O)N2c3ccccc3Sc3ccc(C(F)(F)F)cc32)CC1,Potency,[1],inactive
same,Potency,[3],inactive
same,Potency,[10],inactive
CN(C)CCN1C(=O)c2ccccc2N(C)c2ccccc21,Potency,[1],inactive
same,Potency,[2],inactive
same,Potency,[3],inactive
CCCCC(CC)COC(=O)/C=C/c1ccc(OC)cc1 (centres undefined),Potency,[1],inactive
same,Potency,[2],inactive
same,Potency,[3],inactive
same,Potency,[10],inactive
C=C[C@H]1CN2CC[C@H]1C[C@@H]2[C@@H](O)c1ccnc2ccc(OC)cc12,activation,[6],-0.176% (inactive)
same,Potency,[11],inactive
same,Potency,[12],inactive
same,outcome,[13],inactive
same,activation,[7],4.17% (inactive)
CCNC(=O)/C=C/c1cccc(Br)c1,Potency,[9],inactive
same,Potency,[3],inactive
CCC1Nc2cc(Cl)c(S(N)(=O)=O)cc2S(=O)(=O)N1 (centres undefined),Potency,[1],inactive
same,Potency,[3],inactive
CC1=C(C(=O)O)N2C(=O)[C@@H](NC(=O)[C@H](N)c3ccccc3)[C@H]2SC1,Potency,[2],inactive
same,Potency,[3],inactive
CNCCc1ccccn1,Potency,[1],inactive
same,Potency,[2],inactive
same,Potency,[3],inactive
